# The list is not random: actives were taken first. Their share in the collection is about 11%.
# PNC assembly inh – inhibitors of perinucleolar compartment assembly. 140,000 compounds, 3.1% hits. PC3M PTB-GFP, PNC prevalence imaging, 16 h; hits give low values. activity change (PNC), negative = inhibition, % at 10 µM. AID 2417;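 active means readout at or below -70, meaning at least 70% loss of cells showing the perinucleolar compartment, a nuclear body marking cancer cells; inconclusive means readout between -30 and a set limit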;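 further: plate controls were DMSO wells for no effect and camptothecin positive control wells for full effect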
#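 PC3M cells stably expressing PTB-GFP, 750–1000 cells/well, treated 16 h at 37 °C with compound (23 nl of library stock), in duplicate. After paraformaldehyde fixation and Hoechst stain, imaged at 20x; PNC prevalence scored by image analysis.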
# HPGD block – blocks human HPGD enzyme activity | P15428 | Potency, µM, for the others: at the highest dose activity change, negative = inhibition, usual class: inhibitors | 150,000 compounds, 4.3% hits | purified HPGD, NADH fluorescence kinetic, PGE2 substrate; further: potency means the concentration at half of the fitted maximal effect
# Target sequence (P15428 whole entry, looked up): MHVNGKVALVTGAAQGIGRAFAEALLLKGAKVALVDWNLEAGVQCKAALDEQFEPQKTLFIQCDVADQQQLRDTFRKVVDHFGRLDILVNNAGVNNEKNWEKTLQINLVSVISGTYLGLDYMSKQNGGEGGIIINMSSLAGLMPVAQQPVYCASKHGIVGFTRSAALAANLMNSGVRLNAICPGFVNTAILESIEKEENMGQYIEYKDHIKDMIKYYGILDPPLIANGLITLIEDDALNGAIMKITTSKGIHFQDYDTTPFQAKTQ
#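 20 nM HPGD preincubated 15 min at room temperature with compound in 50 mM Tris-HCl pH 8, 0.01% Tween 20. Started with 1 mM NAD+ and 30 uM prostaglandin E2; NADH fluorescence (360/450 nm) read 5 times over 30-s intervals, last minus first.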
# ALDH1A1 block – ALDH1A1 (human) enzyme inhibition; P00352; Purified ALDH1A1, NADH fluorescence, propionaldehyde substrate; Potency, µM (series often up to 75.3 µM), for inactives: at the highest dose activity, negative = inhibition, hits mostly inhibitors; 220,000 compounds, 7.3% hits; AID 1030;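 further: potency means the concentration at half of the fitted maximal effect; plate controls were no enzyme wells and a reference inhibitor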
# An asterisk follows results filed as active; ? = inconclusive; · = no result given; [ ] = dose if it differs, or a comment. Unless noted, the call rests on the fitted dose curve; in most records, active means well fitted inhibition curve with a large enough effect (not every such curve was filed as active); inconclusive means small, poorly fitted or top-dose-only effect, or another doubt; inactive means no such curve, though single readings can be large or run the other way. Unless noted, on the % scale 0 is the no-effect control and ±100 the full control effect.
SMILES,PNC assembly inh,HPGD block,ALDH1A1 block
Cn1cccc1/C=N/n1c(-c2ccccc2)n[nH]c1=S,11,14µM*,-14%
O=C(NCc1ccc2c(c1)OCO2)C1CCN(S(=O)(=O)N2CCCCC2)CC1,28,-8%,5µM*
CC1CCN(S(=O)(=O)c2ccc(C(=O)NNC(=O)C3CC3)cc2)CC1,·,·,2%
Cc1cccc(N2CCC(N3CCN(C4CCCCC4)C(CCO)C3)CC2)c1C (stereo not drawn),·,·,3.5µM*
NC(=O)CSc1nnc(C2CC2)n1-c1ccccc1,8,-13%,-3%
O=C(NCC(=O)N(Cc1ccccc1)C(C(=O)NC1CCCC1)c1ccco1)c1ccco1 (stereo not drawn),?,-2%,?
COc1ccc(S(=O)(=O)N2CCN(CC(=O)Nc3cc(C(F)(F)F)ccc3Cl)CC2)cc1,83,-7%,31%
CCCCn1c(=O)nc2n(-c3ccc(C)cc3)c3ccccc3cc-2c1=O,0,?,?
COc1oc(-c2ccccc2)nc1C(F)(F)F,-17,-9%,4%
C#Cc1ccc([C@H]2C=C(C(=O)N3CCOCC3)O[C@@H](OCC)[C@@H]2CCCO)cc1,·,·,-8%
Clc1ccccc1Cn1nnc2c(NCC3CC3)ncnc21,33,-22%,?
O=C(CSCc1ccc([N+](=O)[O-])cc1)NC1CC1,2,0%,6%
O=C(CN1C(=O)S/C(=C/c2cc(Br)cs2)C1=O)N1CCOCC1,48,-7%,22µM*
O=C(c1ccco1)N1CCC2(CCCN(c3ccncc3)C2)CC1,·,-2%,3.5µM*
Cc1nnc(NC(=O)C2c3ccccc3Oc3ccccc32)s1,205,22µM*,-14%
CC(CCc1ccccc1)NS(=O)(=O)c1ccccc1 (stereo not drawn),?,-11%,10µM*
CC(=O)/C(=N\Nc1ccccc1)Sc1nncn1C,?,-11%,-6%
CC1CCC2C(=O)OC(COc3ccc(C(C)(C)C)cc3)CN2C1c1ccc(Br)cc1 (stereo not drawn),·,·,22%[13.5 µM]
COC(=O)Cc1[nH]n(-c2nc3ccccc3s2)c(=O)c1C(C)=O,-19,-17%,?
CCCn1c2c(c(O)c(C(=O)NCCCN(CC)CC)c1=O)CCCC2,-100*,-13%,28µM*
CCc1nnc(NC(=O)C2CCN(S(=O)(=O)c3ccc(C)cc3)CC2)s1,·,·,12%
O=C(CC(c1ccccc1)c1cc(Br)ccc1O)NCCN1CCOCC1 (stereo not drawn),-13,14µM*,-64%
CN1C2CCC1/C(=C\c1ccccc1)C(=O)/C2=C\c1ccccc1,31,-9%,1%
N#Cc1c(C(F)(F)F)cc(=O)[nH]c1SCC(=O)O,·,·,13%
CNC(=S)N1N=C(c2ccc(C)cc2)CC1c1cc(OC)ccc1OC (stereo not drawn),·,·,-4%
SMILES,PNC assembly inh,HPGD block,ALDH1A1 block
COc1ccc(NC(=O)c2cc3c(Cl)nc4ccccc4c3s2)c(OC)c1,15,-17%,-7%
CC(C)COc1ccc(C/C(N)=N/n2cnnc2)cc1,·,·,-5%
Cn1c(SCC(=O)NCc2ccco2)nnc1-c1ccc(S(=O)(=O)N2CCOCC2)cc1,-100*,-2%,-16%
O=C(Nc1ccc(F)cc1)c1ccccc1,20,-12%,6%
Cc1cccc(OCCN2C(=O)c3ccccc3C2=O)c1,·,·,9%
CCn1c(CNC(=O)c2ccccc2F)nnc1SCC(=O)NC1CCCCC1C (stereo not drawn),·,·,-8%
Cc1ccc(-c2ccccc2)n1-c1ccc(C(=O)O)cc1,-11,-5%,25µM*
Cc1ccsc1C(C(=O)NC1CCCCC1)N(C(=O)c1csnn1)C1CC1 (stereo not drawn),5,2%,13%
C/C(=C\CNc1ncnc2c1ncn2[C@@H]1O[C@H](CO)[C@@H](O)[C@H]1O)CO,·,-13%,-9%
COc1ccc(-n2c(=S)[nH]c3cc(C(=O)NCc4ccco4)ccc3c2=O)cc1OC,-22,-13%,0.11µM*
O=C(Oc1ccc(Cl)cc1)c1ccc(N2CCOCC2)c([N+](=O)[O-])c1,?,-18%,?
COc1ccc(C2(C(=O)NC3CCCCC3)CCOCC2)cc1OC,?,-5%,1%
Cc1ccc(S(=O)(=O)/N=C2\SC(CC(=O)Nc3ccc(F)cc3)C(=O)N2c2ccccc2)cc1 (stereo not drawn),20,-20%,5.6µM*
COc1cc(N=c2ssnc2Cl)cc(OC)c1,?,0.63µM*,0.32µM*
Nc1ccc(C(=O)O)c(O)c1 (tested in a mixture with another compound),·,-24%,·
CCN(CC)S(=O)(=O)c1ccc(N=NC2=C(O)CC(C)(C)CC2=O)cc1,38,-13%,2.5µM*
Fc1ccc(N2Cc3ccsc3C=N2)cc1,·,·,4%
Cc1ccc(NC(=O)C(=O)NCCN2CCN(C(=S)Nc3ccccc3)CC2)cc1,?,-9%,6%
COc1ccc(-n2[nH]c(C)cc2=O)cc1,?,-1%,3.2µM*
O=C(Nc1nc2ccccc2s1)C1=NN(c2ccccc2)C(=O)CC1,?,-1%,-3%
CC(C)NC(=O)N1CCCC2(CCN(C(=O)c3csnn3)CC2)C1,·,-2%,5%
COc1cccc(CNc2cccc3cccnc23)c1O,-94*,32µM*,?
Cn1c(=O)c2c(ncn2CCSS(=O)(=O)O)n(C)c1=O,·,-8%,1%[13.5 µM]
O=C(NCCO)C1COc2ccccc2O1 (stereo not drawn),·,·,6%
CC1(C(=O)O)COC(c2ccc([N+](=O)[O-])cc2)OC1 (stereo not drawn),-24,-6%,-1%
SMILES,PNC assembly inh,HPGD block,ALDH1A1 block
CSCCC(NS(=O)(=O)c1ccccc1F)C(=O)NC(C)c1ccccc1 (stereo not drawn),·,·,0%
O=c1c2oc3ccccc3c2ncn1Cc1ccc(F)cc1,·,·,6%
CC[N+](C)(CC)CCN1C(=O)c2ccccc2S1(=O)=O,·,-3%,26%[13.5 µM]
O=C(CN(Cc1cccs1)C(=O)CSc1nnc(COc2ccccc2)o1)NC1CCCCC1,432,-15%,-9%
O=C(NCc1cccs1)C1CCC(CNS(=O)(=O)c2cccs2)CC1 (stereo not drawn),-15,-8%,14µM*
COCn1c(=O)c2c(nc(SC3=NCCS3)n2Cc2ccccc2C)n(COC)c1=O,-13,-17%,2.8µM*
CCOC(=O)CN1C(=O)C(O)=C(C(C)=O)C1c1ccc(F)cc1 (stereo not drawn),21,·,-11%
CN1CCN(C(=O)c2cccc(COc3cc(Cl)ccc3Cl)c2)CC1,30,-7%,10µM*
NC(=O)c1ccc([N+](=O)[O-])cc1,·,-11%,8%
Cc1ccc(S(=O)(=O)/C(C#N)=C/c2c(N3CC(C)OC(C)C3)nc3c(C)cccn3c2=O)cc1 (stereo not drawn),?,2.2µM*,?
CCC1C(=O)N=C(SCC(=O)Nc2nc3ccccc3s2)NC1=O (stereo not drawn),·,·,13%
CC(C)COc1ccc(C(=O)Nc2ccccc2[N+](=O)[O-])cc1,20,-23%,4%
CN(C)c1ccc(/C=C2\CCC/C(=C\c3ccccc3)C2=O)cc1,-24,-11%,13µM*
Cn1c(CCCOc2ccc(Cl)cc2Cl)nnc1SCC(=O)Nc1ccc(F)c(Cl)c1,53,0%,5%
CC(=O)Nc1ccc(N2C(=O)CC(c3ccccc3)CC2=O)cc1,-9,-13%,2%
CCOC(=O)c1cnc(SCC(=O)Nc2cc(OC)ccc2OC)nc1N,18,?,?
CCCC(C)NC(=O)Cc1ccccc1 (stereo not drawn),·,·,3%
CSc1nnc(-c2ccccc2Cl)o1,55,32µM*,6%
